Only some compounds are listed: those with a hit (about 1.1% of all), similar ones and a draw of the others.
Yp Topo-I inh: blocks Yersinia pestis topoisomerase I activity. actives 0.064% (n = 360,000). AID 504884. Y. pestis Topo-I cleavage product accumulation, plate reader. activity, % at 10 µM; in the data active = activity above about 50%, passing the limit was not always enough
CCHF vOTU inh-1: blocks the CCHF virus ovarian tumor domain protease; CCHFV vOTU protease, Pep-AMC fluorescence; inhibition, % at 11.5 µM; actives 0.55% (n = 370,000); AID 651958
BH1578 lux ind: induces V. cholerae light production without autoinducers; V. cholerae BH1578 lux reporter, luminescence, 6 h; actives 0.16% (n = 350,000); activation, % at 18.7 µM; in the data active = activation mostly above about 9.7%, no sharp cut-off
PrPC surface inh: inhibitors of human cell surface prion protein PrPC. P04156. inhibition, % at 13.8 µM. actives 0.43% (n = 370,000). TR-FRET read-out; in the data active = inhibition above about 24%
CCHF vOTU inh-2: CCHFV vOTU protease inhibition, confirmation. shares compounds with CCHF vOTU inh-1. Recombinant CCHFV vOTU, Pep-AMC fluorescence. inhibition, % at 11.5 µM. actives 17% (n = 1,900)
A number is an active result; 0 = inactive; - = no result shown. Rule as the data show it, unless noted: active = inhibition above about 30%; inactive = the rest.

SMILES	Yp Topo-I inh	CCHF vOTU inh-1	BH1578 lux ind	PrPC surface inh	CCHF vOTU inh-2
S=C(c1ccc(-c2ccc(Cl)cc2)o1)N1CCCCC1	0	0	0	0	-
CN(C)c1ccc(C=c2c3ccccc3n3c2cc(-c2ccccc2)[n+]3C)cc1	0	48	0	0	0
CCOc1ccc(NC(=O)c2ccc3c(c2)OCCO3)cc1S(=O)(=O)N(CC)CC	0	32.3	0	0	0
Cc1oc2c(cc(NS(=O)(=O)c3ccc(C(C)C)cc3)c3ccccc32)c1C(=O)O	0	0	0	0	-
O=C(COC(=O)c1ccc([N+](=O)[O-])s1)Nc1ncc(C(F)(F)F)cc1Cl	0	49	0	0	64
CCOC(=O)C1CCN(S(=O)(=O)c2ccc(NC(=O)OC)cc2)CC1	0	0	-	0	-
CC(C)Oc1ccc(CN2CCC2(C)C(=O)Nc2ccc3c(c2)OCO3)cc1 (stereo not drawn)	0	34.2	0	0	0
CC(C)C(=O)NNC(=O)CSc1nc(C2CCCCC2)nc2ccccc12	0	0	0	0	-
Cc1cc(C)cc(NC(=O)COC(=O)CCc2ccc(S(=O)(=O)N3CCOCC3)cc2)c1	0	0	0	0	-
C=CCC[C@@H](Cc1ccc(F)cc1)C(=O)OC[C@H](C)NC(=O)[C@@H](CC=C)CC(=O)N(CCO)Cc1ccccc1	0	31.6	0	0	0
CCOC(=O)C1=C(C)NC(=O)NC1c1cccnc1 (stereo not drawn)	0	0	0	0	-
Cc1ccc(-c2cc(-c3ccc(C)cc3)[n+](-c3ccccc3)c(-c3ccc(C)cc3)c2)cc1	0	-	0	-	-
CCCc1c(-c2cccc(F)c2)ncn1CCc1ccccc1OC	-	0	-	0	-
Cc1cc(Cl)c(C)c(S(=O)(=O)Oc2ccccc2NC(=O)CCC(=O)O)c1Cl	0	33	0	0	0
Cn1c2ccccc2c(=O)c2c(=O)n(Cc3cccc4ccccc34)cnc21	-	0	-	0	-
CSc1ccccc1C(=O)Nc1cccc([N+](=O)[O-])c1C	0	0	0	0	-
C=CCC[C@@H](Cc1ccc(F)cc1)C(=O)OC[C@@H](NC(=O)[C@@H](CC=C)CC(=O)N(CCO)Cc1ccccc1)c1ccccc1	0	34.5	0	0	0
Cc1ccc(C)c(N2CCN(C(=O)c3ccc4nc(-c5ccco5)c(-c5ccco5)nc4c3)CC2)c1	0	44	0	0	0
CCOc1ccc(CCN2C(=S)N([C@@H](Cc3ccccc3)CN3CCCC3CN3C(=S)NC[C@@H]3Cc3ccccc3)C[C@@H]2Cc2ccc(O)cc2)cc1 (stereo partly drawn)	-	29.7	-	0	0
O=C(COC(=O)CNC(=O)c1cccs1)Nc1ccc(C(F)(F)F)cc1[N+](=O)[O-]	0	0	0	0	-
O=C(CCN1C(=O)/C(=C\c2ccco2)SC1=S)Nc1ccc(C(=O)O)c(O)c1	0	34	0	0	0
CC(C)C[C@H](NC(=O)c1[nH]cnc1C(=O)Nc1ccccc1)C(=O)OC(C)(C)C	0	29.5	0	0	0
COCCn1c(SCC(=O)NC(C)c2ccccc2)nc2ccccc21 (stereo not drawn)	0	0	0	0	-
COc1ccc(NC(=O)[C@@H]2CCCN2C(=O)[C@@H]2Cc3ccccc3CN2C(=O)OC(C)(C)C)cc1	0	35	0	0	0
CCCCCCNC(=O)OC12CN(C(=O)OC(C)C)N(C(=O)OC(C)C)CC1(O)CN(S(=O)(=O)c1ccc(C)cc1)C2 (stereo not drawn)	0	37.1	0	0	0
SMILES	Yp Topo-I inh	CCHF vOTU inh-1	BH1578 lux ind	PrPC surface inh	CCHF vOTU inh-2
CCCCNCCCOc1ccc(C)cc1Br	0	0	0	0	-
COC(=O)C1C(O)=C(C=Nc2ccc(N)cc2)C(=O)CC1(C)C (stereo not drawn)	0	40	0	0	0
Cc1c(/C=N/NC(N)=O)c2ccccn2c1C(=O)c1ccncc1	0	32.0	0	0	0
Cc1[nH][nH]c(=O)c1C(c1c(C)[nH][nH]c1=O)c1cn(C)c2ccccc12	0	44	0	0	0
Clc1ccc(CSc2nncn2-c2ccccn2)cc1	0	0	0	0	-
COc1ccccc1OCC(=O)N1CCCC(N2CCN(c3ccc(F)cc3)CC2)C1 (stereo not drawn)	0	0	0	0	-
O=c1[nH]c(Nc2ccccc2Cl)cc2ccccc12	0	94	0	0	0
COc1ccccc1-n1cnc2sc(C)c(C)c2c1=O	0	0	0	0	-
CN(C)CCN(C(=O)c1ccc2ccccc2c1)c1nc2ccc(F)cc2s1	0	-	0	-	-
COc1cnn(-c2ccc(C)cc2)c(=O)c1Br	0	0	0	0	-
COc1ccccc1CNC(c1ccccc1)c1ccccc1	0	0	0	0	-
CCn1nc(NS(=O)(=O)c2ccc([N+](=O)[O-])cc2)c2cc3cccc(C)c3nc21	0	0	0	0	-
COc1cccc([C@@]2(O)CCCC[C@@H]2CN(C)C)c1	0	0	0	0	-
COC(=O)c1cc(-c2cc(F)cc(OC)c2)c(=O)n2c1CCC2	-	0	-	0	-
Cc1cc(C)c(S(=O)(=O)Nc2nnc(CC(C)C)s2)c(C)c1	0	30.0	0	0	0
CCCCOc1ccc(C(=O)N/C(=C/C=C/c2ccccc2)C(=O)O)cc1	0	0	0	0	-
CNC(=O)CCCCCNS(=O)(=O)c1ccc(C)cc1	0	31.0	0	0	0
CC(=O)N1c2ccccc2Nc2ccccc21	0	0	0	0	-
Cc1cc(C(=O)Nc2ccon2)c(C)o1	0	0	0	0	-
O=c1[nH]c(CN2CCc3ccccc3C2)nc2ccccc12	0	44	0	0	0
CCCCCCCCN1C(=O)[C@H](CC(=O)NCc2ccc(OC)c(OC)c2)C[C@@]2(C(=O)OC)CC(C)(C)CC=C12	-	37.4	-	0	0
CCCCCNC(=O)C(c1cccc2ccccc12)n1c(=O)c(-c2ccco2)nc2ccccc21 (stereo not drawn)	-	0	-	0	-
Cc1ccc2nc(NC(=O)CSCC(=O)OCC(=O)c3ccccc3)sc2c1	0	35	0	0	0
O=C(Cn1cc(COC(=O)c2c3ccccc3cc3ccccc23)nn1)c1ccc(O)cc1	-	34	-	0	0
COc1cc2c(cc1NCc1ccccn1)oc1ccccc12	0	30	0	0	0
SMILES	Yp Topo-I inh	CCHF vOTU inh-1	BH1578 lux ind	PrPC surface inh	CCHF vOTU inh-2
O=C(Nc1ccccc1C(=O)NCC1CCCO1)c1ccccc1 (stereo not drawn)	0	0	0	0	-
Cc1c(N=C2C=C(Br)C(=O)C(Br)=C2)c(=O)n(-c2ccccc2)n1C	0	0	0	0	-
CC(=O)Nc1ccc(NCc2cccs2)cc1	0	0	0	0	-
COc1cccc(C2NC(=S)NC(C)=C2C(=O)c2ccccc2)c1OC (stereo not drawn)	0	0	0	0	-
CCCCN(CC(O)COc1cccc(C)c1)CC(O)COc1cccc(C)c1 (stereo not drawn)	0	30.8	0	0	0
CCc1cccc(NC(=O)c2cc(S(=O)(=O)N3CCCCC3)ccc2N2CCOCC2)c1	0	0	0	0	-
O=C(NC1=C(Nc2ccc(Cl)cc2)C(=O)c2ccccc2C1=O)c1ccccc1	0	0	0	0	-
COc1ccccc1C(CCNCc1ccc(N(C)C)cc1)c1ccc(OC(C)C)cc1 (stereo not drawn)	0	33	0	0	0

From PubChem BioAssay
